# From PubChem BioAssay AID1851 (National Center for Advancing Translational Sciences (NCATS), 2009)
# About 2,600 (16%) of roughly 16,000 compounds were called active. Inconclusive results (about 20%) are left out. The call rests on the fitted dose curve; in most records, active means well fitted curve in the direction sought with a large enough effect; inconclusive means small, poorly fitted or top-dose-only effect, or effect the other way; inactive means no such curve, though single readings can be large or run the other way. Not all results are given here.
# Target: Cytochrome P450 2D6 (Homo sapiens) (UniProt P10635)
# Test: Cytochrome panel assay with activity outcomes
# Details: recombinant CYP, pro-luciferin dealkylation, luminescence, p450-cyp2d6; series mostly up to 57.1 µM
# On the % scale 0 is the no-effect control and ±100 the full control effect.
# Sequence of Cytochrome P450 2D6 (Homo sapiens) (P10635 whole entry, looked up): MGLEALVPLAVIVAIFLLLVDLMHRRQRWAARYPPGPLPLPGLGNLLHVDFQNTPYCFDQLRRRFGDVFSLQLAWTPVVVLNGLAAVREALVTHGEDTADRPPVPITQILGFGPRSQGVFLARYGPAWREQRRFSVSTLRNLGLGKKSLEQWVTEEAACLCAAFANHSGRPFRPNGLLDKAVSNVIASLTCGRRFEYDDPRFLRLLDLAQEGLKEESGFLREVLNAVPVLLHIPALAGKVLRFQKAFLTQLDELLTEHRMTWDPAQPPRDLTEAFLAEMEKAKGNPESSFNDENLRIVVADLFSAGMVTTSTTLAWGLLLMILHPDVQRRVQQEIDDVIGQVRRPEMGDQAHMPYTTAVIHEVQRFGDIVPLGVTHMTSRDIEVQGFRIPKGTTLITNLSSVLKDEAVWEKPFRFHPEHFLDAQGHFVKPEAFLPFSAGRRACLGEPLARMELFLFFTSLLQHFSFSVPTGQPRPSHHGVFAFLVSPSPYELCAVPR
SMILES,AC50,"activity, negative = inhibition"
COc1ccc(C(=O)N/N=C2/SCC(=O)N2Cc2ccc3c(c2)OCO3)cc1OC,15.8 µM (active),–
CC(=O)NS(=O)(=O)c1ccc(NC(=O)NC2CCCCC2)cc1,inactive,–
Cc1cccc(CNc2cc(-c3ccoc3)ncn2)c1,25.1 µM (active),–
CCn1c(=O)c2[nH]c(-c3ccccc3)nc2n(CC)c1=O,inactive,–
Cc1onc(-c2c(Cl)cccc2Cl)c1C(=O)Nc1ccc2c(c1)OCO2,7.08 µM (active),–
COc1ccc(-n2c(=O)c(-c3ccc(F)c(F)c3)nc3cncnc32)cc1,inactive,–
Cc1cccc(Sc2c([N+](=O)[O-])ncn2C)n1,inactive,–
N[C@@H](CO)C(=O)NNCc1ccc(O)c(O)c1O,inactive,–
Cc1oc2c(C)c(O)ccc2c(=O)c1-c1ccc2ccccc2n1,inactive,–
Cc1ccccc1-c1cc(NCCN2CCOCC2)ncn1,inactive,–
CC(C)=CCC/C(C)=C/CO/N=C1/C[C@@H](O)[C@@H](O)[C@@H]2[C@@H]3C(=O)N(C4CCCCC4)C(=O)[C@H]3CC[C@H]12,–,-9.81% [at 11.4 µM] (inactive)
O=C(O)[C@@H]1[C@H](C(=O)O)[C@H]2C(=O)C=C[C@H]1N2Cc1ccccc1,–,3.08% [at 11.4 µM] (inactive)
Cn1cccc1C(=O)N1CCC2(CC1)CN(C(=O)Nc1ccccc1)C2,inactive,–
CC(=O)c1nnn(-c2nc(N)nc(N(c3ccccc3)c3ccccc3)n2)c1C,inactive,–
Cc1ccc(NS(=O)(=O)c2ccc(OCC(=O)Nc3cccc([N+](=O)[O-])c3)c(C)c2)cc1,inactive,–
CC(=O)N1CCN(S(=O)(=O)c2ccccc2)C1c1ccccc1 (stereo not given),inactive,–
COc1ccc(CNc2nc(-c3ccccc3CN(C)C)nc3ccccc23)c(OC)c1,10 µM (active),–
CC1(C)O[C@H]2[C@@H](O1)[C@@H](On1nnc3ccc(Cl)cc31)O[C@@H]2[C@@H]1COC(C)(C)O1,–,-7.25% [at 11.4 µM] (inactive)
CCOC(=O)c1[nH]c2cc(OC)c(OC)cc2c1NC(=O)c1nonc1C,inactive,–
CC(C)C[C@H]1C(=O)N2CCC[C@@H]2[C@]2(O)O[C@](NC(=O)[C@H]3C=C4c5cccc6[nH]c(Br)c(c56)C[C@H]4N(C)C3)(C(C)C)C(=O)N12,inactive,–
Cc1ccc(C(=O)N(CN2CCCC2=O)c2ccccc2)cc1C,inactive,–
COc1ccc(CCn2c(=N)c(C(=O)NCc3ccco3)cc3c(=O)n4ccccc4nc32)cc1,1.12 µM (active),–
C#C[C@@]1(O)CC[C@@H]2[C@@H]3CCC4=CC(=O)CC[C@@H]4[C@H]3CC[C@]21CC,–,-0.799% [at 25.6 µM] (inactive)
COCCCN1C(=O)C(=O)/C(=C(/O)c2ccc(OC(C)C)c(C)c2)C1c1ccncc1 (stereo not given),inactive,–
O=C(c1cc(C(F)(F)F)cc(C(F)(F)F)c1)N1CCC[C@@]2(CCN(c3ccccc3)C2)C1,inactive,–

SMILES,AC50,"activity, negative = inhibition"
COc1ccc(Oc2ncc3nc(C)c(=O)n(C)c3n2)cc1,inactive,–
Cc1cc(C)c(S(=O)(=O)NNC(=O)C2CCN(Cc3ccccc3)CC2)c(C)c1,15.8 µM (active),–
Cc1ccc(-c2nnc(-c3ccc4ccccc4c3)o2)cc1,–,3.58% [at 11.4 µM] (inactive)
COc1ccc(/C(O)=C2\C(=O)C(=O)N(c3cc(C)on3)C2c2ccc(OC)c(OC)c2)cc1OC (stereo not given),inactive,–
COCCn1c(=O)c(C)nc2cnc(Oc3ccc(OC)cc3)nc21,inactive,–
CN(CCOc1ccc(C[C@H](Nc2ccccc2C(=O)c2ccccc2)C(=O)O)cc1)c1ccccn1,0.0316 µM (active),–
CCOC(=O)Nc1nc(-c2ccccc2)c(C)s1,–,1.52% [at 11.4 µM] (inactive)
O=C(O)[C@H]1CCCC[C@@H]1C(=O)Nc1nc2ccccc2[nH]1,–,-3.05% [at 11.4 µM] (inactive)
COc1ccc(COC(=O)N/N=C2/C[C@@H](O)[C@@H](O)[C@@H]3[C@@H]4C(=O)N([C@@H](C)c5ccccc5)C(=O)[C@H]4CC[C@H]23)cc1,–,-3.9% [at 11.4 µM] (inactive)
NN(CC(=O)O)CC(=O)O,–,-0.968% [at 11.4 µM] (inactive)
CCC/C=C(\CCC)C(NC(=O)c1ccc(C(F)(F)F)cc1)c1ccccc1 (stereo not given),7.94 µM (active),–
CC(=O)OCCNC(=O)c1cccnc1,inactive,–
CS(=O)(=O)N1CCC2(CCCN(C(c3ccccc3)c3ccccc3)C2)CC1,5.01 µM (active),–
CC(C)CN1CCC2(CC1)CCN(C(=O)c1cccc(F)c1)CC2,5.01 µM (active),–
OCCNc1ncnc2nc[nH]c12,–,-4.05% [at 11.4 µM] (inactive)
COC(=O)c1cc(NC(=O)/C=C/c2ccc3c(c2)OCO3)cc(C(=O)OC)c1,inactive,–
O=C(O)CCc1ccc(-c2ccc(Cl)cc2)n1CCC(=O)O,inactive,–
COC(=O)[C@@H]1C[C@H]1[C@@H](NC(=O)c1cccnc1)c1ccccc1,inactive,–
Cc1c(NC(=S)/C=C2\N(C)c3ccccc3C2(C)C)c(=O)n(-c2ccccc2)n1C,inactive,–
N[C@@H](Cc1ccccc1)C(=O)O,–,4.66% [at 11.4 µM] (inactive)
CN1CCCCC1=NCCCn1cnc2c1c(=O)n(C)c(=O)n2C,inactive,–
CCn1c(SCc2cccc(C)c2)nnc1-c1ccc(C)cc1,inactive,–
CCn1nc2cc(C(=O)NCC34CC5CC(CC(C5)C3)C4)ccc2c1OC,inactive,–
Nc1nc(Cl)nc2c1ncn2[C@@H]1O[C@@H](CO)[C@@H](O)[C@H]1O,inactive,–
CC(C)(C)NS(=O)(=O)c1ccc(NS(=O)(=O)c2ccc(F)cc2)cc1,inactive,–
